# High-throughput results: PubChem, several laboratories
# An excerpt weighted towards active compounds, which were near 1.9% of everything screened.
# PfHsp40 yeast: compounds rescuing yeast from Plasmodium falciparum HSP40 toxicity; S. cerevisiae expressing PfHsp40, growth rescue, ATP luminescence; growth rescue, % at 12.5 µM; 0.68% of 340,000 active; in the data active = growth rescue above about 28%, passing the limit was not always enough; inconclusive = no clear call, values can overlap the other calls;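 note: yeast W303a lacking pdr1 and pdr3 grown in galactose medium; growth measured after three days at 30 °C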
# RecA intein inh: Mtb RecA intein splicing inhibition; P9WHJ3; inhibition, % (no concentration beside the values); cell-free RecA intein splicing, fluorescence; 0.75% of 290,000 active; AID 2221; in the data active = inhibition above about 30%; inconclusive = no clear call, values can overlap the other calls;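 note: 0% = vehicle wells and 100% = reference inhibitor control wells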
# Target sequence (P9WHJ3 whole entry, looked up): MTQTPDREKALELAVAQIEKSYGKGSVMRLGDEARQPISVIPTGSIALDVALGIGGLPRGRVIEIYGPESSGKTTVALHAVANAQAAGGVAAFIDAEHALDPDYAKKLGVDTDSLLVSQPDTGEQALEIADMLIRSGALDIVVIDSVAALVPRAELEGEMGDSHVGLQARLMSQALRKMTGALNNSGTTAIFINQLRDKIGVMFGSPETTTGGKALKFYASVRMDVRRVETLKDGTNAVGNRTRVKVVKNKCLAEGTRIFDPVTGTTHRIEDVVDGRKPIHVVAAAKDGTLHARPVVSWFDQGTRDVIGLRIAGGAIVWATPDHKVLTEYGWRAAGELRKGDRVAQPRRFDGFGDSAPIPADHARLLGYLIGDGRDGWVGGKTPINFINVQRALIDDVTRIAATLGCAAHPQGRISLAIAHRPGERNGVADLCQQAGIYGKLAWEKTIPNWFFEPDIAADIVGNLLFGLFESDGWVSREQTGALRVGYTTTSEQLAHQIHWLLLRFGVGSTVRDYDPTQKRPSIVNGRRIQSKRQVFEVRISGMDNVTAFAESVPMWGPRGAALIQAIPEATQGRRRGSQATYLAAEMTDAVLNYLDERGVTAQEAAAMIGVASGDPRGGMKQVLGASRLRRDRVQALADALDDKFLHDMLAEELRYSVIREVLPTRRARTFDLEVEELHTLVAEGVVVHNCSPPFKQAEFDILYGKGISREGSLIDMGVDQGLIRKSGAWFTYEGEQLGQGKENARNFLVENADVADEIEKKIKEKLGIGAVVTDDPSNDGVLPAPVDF
# PrP 5UTR inh: suppresses PrP 5' UTR mRNA reporter expression; cell-based PrP 5' UTR mRNA reporter, plate reader; inhibition, % (test concentration not listed); 0.35% of 340,000 active; AID 488862; in the data active = inhibition above about 52%; note: 0 = median of the neutral control wells
# PriA SSB inh: inhibitors of Klebsiella pneumoniae PriA binding to SSB C-terminal tail. AlphaScreen SSBct-PriA binding, biotinylated peptide. inhibition, % at 33 µM. 0.6% of 430,000 active. AID 1272365; in the data active = inhibition mostly above about 37%, no sharp cut-off; inactive = mostly below about 20%;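 note: plate controls were negative control peptide for no effect and reference peptide for full effect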
# PrPC TRFRET: inhibitors of human cell surface prion protein PrPC; 0.43% of 370,000 active; P04156; TR-FRET read-out; inhibition, % at 13.8 µM; in the data active = inhibition above about 24%; note: 0% = median of the test wells and 100% = reference compound wells
# BJeLR viability: BJeLR cell viability loss | BJeLR (HRASV12) viability, CellTiter-Glo ATP luminescence, 48 h | 0.17% of 300,000 active | AID 1554 | inhibition, % (no concentration beside the values); in the data active = inhibition above about 50%; inconclusive = no clear call, values can overlap the other calls
# PrPC TRFRET cf: confirmation of inhibitors of cell surface human prion protein; shares compounds with PrPC TRFRET; cell surface PrPC level, TR-FRET; inhibition, % at 13.8 µM; 65% of 1,500 active; in the data active = inhibition above about 25%
# LD9 cytotox: counter-screen for PrPc inhibitors: cytotoxicity in LD9 cells | shares compounds with PrPC TRFRET | luminescence viability | inhibition, % at 13.8 µM | 29% of 1,500 active; in the data active = inhibition above about 9.5%
# Starred values were filed as active, the others as inactive; ? = inconclusive; . = no result given.
SMILES,PfHsp40 yeast,RecA intein inh,PrP 5UTR inh,PriA SSB inh,PrPC TRFRET,BJeLR viability,PrPC TRFRET cf,LD9 cytotox
CCCCC1=CC2=C(c3ccco3)C(=O)C(C)(OC(=O)c3ccc(OC)cc3)C(=O)C2=CN1CCc1ccccn1 (stereo unspecified),0.5,-4.4,-10.9,-7.3,25.8*,4.7,33.3*,-3.5
O=C(NCC(c1ccco1)N1CCOCC1)C1CC=CCC1 (stereo unspecified),.,.,.,-4.0,.,.,.,.
Cc1cc(C)c(O)c(C(=O)CC2CC(=O)NC(=O)C2)c1,.,.,.,.,71.1*,.,66.0*,34.4*
Cc1nc(SCCC(=O)O)c2ccccc2n1,0.1,5.1,0.9,1.9,102.8*,-0.9,118.9*,2.7
CC(C)Oc1ccc(C(=O)/C=C2/C(=O)Nc3ccccc32)cc1,-0.2,-0.2,-13.7,-6.9,34.3*,-4.4,8.8,-10.7
Cc1nc2ccc(Br)cc2c2c1CC(CBr)O2 (stereo unspecified),-2.2,2.9,3.8,-21.7,23.4,-12.7,.,.
Cc1cccc2sc(NC(=O)c3cc(S(=O)(=O)N(C)C)ccc3N3CCCC3)nc12,0.4,8.2,-9.5,-9.0,49.5*,1.3,31.0*,-9.8
NC(=NOC(=O)c1ccc(Cl)cc1)c1ccn[nH]1,.,.,.,-18.2,.,.,.,.
O=C(CCc1ccccc1F)NCC1(Sc2ccccc2)CCOCC1,.,.,.,1.0,.,.,.,.
COc1cc2oc3ccc(C#Cc4ccc(N)cc4)cc3c(=O)c2cc1OC,-1.7,1.2,-19.0,-1.3,25.6*,4.2,33.3*,10.0*
CC(=O)c1sc(NC(=O)C(C)(C)C)nc1C,-0.2,1.2,-5.1,-4.9,25.6*,-5.9,26.9*,0.8
CC(C)(C)NC(=O)C(c1ccncc1)N(Cc1ccc(F)cc1)C(=O)c1ccc(-c2ccccc2)[nH]1 (stereo unspecified),66.4*,9.2,-5.9,-6.7,27.0*,-7.5,15.1,-4.1
COc1ccc2c(Cl)c(C(N)=O)sc2c1,1.1,-0.5,-6.8,2.2,78.6*,2.7,99.5*,1.6
O=C(C1Cc2ccccc2CO1)N1CCCC(Oc2cccnn2)C1 (stereo unspecified),.,.,.,-15.0,.,.,.,.
Cc1cc(Br)cn2c(Cc3cccc(Cl)c3)c(-c3ccco3)nc12,.,.,.,.,37.5*,.,56.2*,-1.0
CCCCOC(=S)NC(=O)c1sc2ccccc2c1Cl,2.6,4.2,-10.6,-8.3,42.6*,0.3,18.2,-8.5
CCOc1ccccc1Nc1nnc(C)c(=O)[nH]1,-0.9,1.4,0.9,-2.9,-1.8,7.9,.,.
COc1ccc(SCCC(=O)Nc2cc(Cl)ccc2Cl)cc1,.,.,.,-19.0,.,.,.,.
Cc1ccc(N(C(=O)CCC(=O)Nc2cc(C)on2)C(C(=O)NC2CCCC2)c2ccccc2)cc1 (stereo unspecified),2.1,0.5,-16.8,8.1,5.9,-4.0,.,.
N#Cc1cccc(C(c2nnnn2C2CCCC2)N2CCCCCC2)c1 (stereo unspecified),2.2,5.1,-5.6,-10.0,41.1*,-4.7,6.2,-1.0
CCOC(=O)N1CCN(C(=O)/C(=C/c2ccc(OC)c(OC)c2)NC(=O)c2ccccc2)CC1,16.8,-1.0,-33.5,-20.0,28.9*,5.7,-0.5,-4.0
COc1ccc(Cl)cc1-c1n[nH]c(=S)o1,1.4,1.1,-19.6,-15.6,68.9*,0.9,84.5*,-0.6
COc1cc(OC)cc(N2C(=O)C3N=NN(c4ccc(C)cc4)C3C2=O)c1 (stereo unspecified),.,.,.,-4.0,.,.,.,.
NC(Cc1ccc(Cl)cc1)c1csc(NC(=O)NCC2CCCCC2)n1 (stereo unspecified),.,.,.,.,61.1*,.,41.5*,-2.4
Cc1ccc(NC(=O)CSc2nccn3nc(-c4ccc(Cl)cc4)cc23)cc1F,.,.,.,-9.0,.,.,.,.
SMILES,PfHsp40 yeast,RecA intein inh,PrP 5UTR inh,PriA SSB inh,PrPC TRFRET,BJeLR viability,PrPC TRFRET cf,LD9 cytotox
COc1ccc(Sc2nc(-c3ccccn3)ncc2OC)cc1,?,5.6,2.2,-3.8,6.6,-1.5,.,.
O=S(=O)(c1cnccc1N1CCN(N=Cc2ccc(Br)cc2)CC1)N1CCCCC1,.,.,.,-10.9,.,.,.,.
CSc1ccc(C(c2c(C(=O)O)[nH]c3ccccc23)c2c(C(=O)O)[nH]c3ccccc23)cc1,20.3,9.6,3.7,3.1,21.6,1.0,.,.
Cc1cc(C)n(CC(=O)NCc2nnc(C)o2)n1,.,.,.,-6.0,.,.,.,.
Cc1ccc(CN2CCCCC(NC(=O)Nc3ccccc3-c3ccccc3)C2=O)cc1 (stereo unspecified),.,.,.,.,30.3*,.,18.3,-2.9
CCCOc1ccc(C(CC(=O)O)NC(=O)c2sc3ccccc3c2Cl)cc1 (stereo unspecified),3.0,2.7,-13.2,-19.6,43.2*,8.5,33.8*,-5.0
COc1cc(C(=O)Nc2scc(-c3ccc(C)cc3)c2C(=O)O)cc(OC)c1OC,0.1,-2.3,-24.9,-12.8,60.5*,-5.3,68.7*,-5.3
Cc1ccc(S(=O)(=O)N2CCOC23CCN(C(=O)c2ccc(Cl)cc2Cl)CC3)cc1,2.7,6.2,-16.7,-0.1,48.1*,2.8,32.3*,0.0
O=C(OC1CN(c2nc3ccccc3s2)C1)c1ccc2c(c1)OCO2,.,.,.,-2.0,.,.,.,.
Cc1n[nH]c(=S)c2nn(-c3cccc(Cl)c3)c(C)c12,.,-0.6,.,.,36.1*,-11.3,67.2*,-4.0
COc1cc(C=NO)nc(-c2ccccn2)c1,?,.,44.4,83.4*,36.6*,.,33.0*,22.5*
CC1CCCN(C(=O)CSc2cnc3ccccc3n2)C1 (stereo unspecified),-0.1,-0.4,-79.6,9.7,38.8*,-11.3,71.0*,-0.4
COc1ccc(C(=O)Nc2c(O)ccc3ccccc23)cc1,0.3,-0.3,-19.1,15.4,1.7,3.7,.,.
CC(=O)/C(C#N)=C1/NC(=O)[C@H](Cc2cc(Cl)ccc2Cl)S1,.,.,.,-16.0,.,.,.,.
COc1ccc(NC(=O)c2cc(S(=O)(=O)N(C)C)ccc2N2CCCC2)cc1Cl,2.3,4.6,-18.6,-6.0,24.4*,-0.8,20.7,-6.0
Cn1c(=O)n(Cc2c(F)cccc2Cl)c(=O)c2c1nc1oc(-c3ccc(Cl)cc3)cn12,.,.,.,-23.0,.,.,.,.
Cc1cc(Br)cn2c(Cc3ccccc3)c(-c3cccc(Cl)c3)nc12,.,.,.,.,-7.3,.,.,.
CC(=O)CSc1ncnc2sc3c(c12)CCC3,1.0,2.7,10.0,-14.6,12.1,10.0,.,.
C#CCOCCOCCOCCNc1nc(N2CCN(C(=O)CCCCCCCCCCNC(=O)[C@H](CCCCN)n3cc(C)nn3)CC2)nc(N2CCN(C(=O)CCCCCCCCCCNC(=O)[C@H](CCCN=C(N)N)n3cc(C[C@@H](C)CC)nn3)CC2)n1,.,.,.,8.4,.,.,.,.
COc1cc2nc(NC(=O)[C@@H]3CCCN3S(=O)(=O)c3ccc(Cl)s3)sc2cc1OC,.,.,.,22.0,.,.,.,.
